PubChem BioAssay (NCI)
The panel holds about 83,000 compounds, 20% with a hit somewhere; the sample as a whole holds those more often.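 Negative percent growth values reflect cell death: -40 means 40% of the cells present at the start died, and -100 means all died.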 Active and inactive are the calls of the source. Rule for the calls: active = growth percent below 10; inactive = the rest.

What follows are compounds tested on NCI-H226 lung (assay: NCI-60 one-dose screen, 48 h (100 = growth as untreated, 0 = no growth, -100 = all killed)). Details: 10 µM unless noted.
`CC(=O)Nc1ccc(-c2nc3cc(-c4ccc(O)cc4)ccc3n2C)cc1` was tested, and the growth was 90.1% (inactive). In the case of `Clc1cccc(Cl)c1/C=C/c1cc(/C=C/c2ccc(Br)cc2)c2ccccc2n1`, the growth is reported as 93% (inactive). For `COc1cc(OC)cc(-c2cc3ccc(N(C)C)cc3c(=O)[nH]2)c1`, the growth was 23% (inactive). `CNC(=O)c1cc(Oc2ccc3nc(NC(=O)Nc4cccc(OC(F)(F)F)c4)sc3c2)ccn1` was tested, and the growth was -24.5% (active). With `N#Cc1c(-c2ccc(Br)cc2)nc2n[nH]c(-c3ccc(Br)cc3)c2c1-c1ccc(F)cc1` the growth was 87.5% (inactive). `CCN1CCN(Cc2ccc(C(=O)Nc3cccc(C#Cc4cccc5[nH]nc(N)c45)c3)cc2C(F)(F)F)CC1` was tested, and the growth was -35.2% (active). In the case of `O=c1[nH]n(C(=S)N/N=C/c2ccccc2Cl)c(=O)c2ccccc12`, the growth is reported as -19.9% (active). For `CC1(C)CC[C@]2(C(=O)Nc3ccccc3)CC[C@]3(C)C(=CCC4[C@@]5(C)C[C@@H](O)[C@H](O)[C@@](C)(CO)C5CC[C@]43C)C2C1` (stereo partly specified), the growth was 54.3% (inactive). In the case of `Nc1nnc(-c2c[nH]c3ncc(Br)cc23)c(-c2c[nH]c3ccc(F)cc23)n1`, the growth is reported as 50.2% (inactive). `COc1ccc(C(=O)/C=C/c2ccccc2Br)cc1S(N)(=O)=O` was tested, and the growth was 21.5% (inactive). `CSc1ccccc1NC(=O)c1ccc2nn(/C(C#N)=C/c3ccccn3)nc2c1` was tested, and the growth was -96.8% (active). In the case of `O=C(N=Nc1c(O)[nH]c2ccc(Cl)cc12)c1ccc2nc(-c3ccccc3)[nH]c2c1`, the growth is reported as 91.1% (inactive). For `CC(=O)Oc1ccccc1C(=O)[Se]C(=NC1CCCCC1)NC1CCCCC1`, the growth was -88.1% (active). With `CSc1ccc(NC(=O)c2ccc3nnn(/C(C#N)=C/c4ccccn4)c3c2)cc1` the growth was -94.9% (active). For `COc1ccc(C(=O)/C=C/c2cccnc2)cc1S(N)(=O)=O`, the growth was 77.3% (inactive). With `Cc1ccc([C@H]2C(C(=O)c3ccc(Cl)cc3)C3(N[C@@H]2c2ccccc2)C(=O)Nc2ccccc23)cc1` (stereo partly specified) the growth was 45.5% (inactive). `CN(C)CCCNC(=O)c1cc(NC(=O)c2cc(NC(=O)c3ccc(C#Cc4ccccc4)cc3)cn2C)cn1C` was tested, and the growth was 4.56% (active). For `COc1ccc(C(=O)/C=C/c2cccc3ccccc23)cc1S(N)(=O)=O`, the growth was 32.7% (inactive). `COc1ccc(NC(=O)c2sc3nc(C(C)C)ccc3c2N)cc1` was tested, and the growth was 71.7% (inactive). `COc1ccc([C@H](C)Nc2nc(Cl)nc3ccccc23)cc1` was tested, and the growth was 58.9% (inactive). With `COc1cc2oc(-c3cccc(NC(=O)[C@H](Cc4ccccc4)NC(=O)OC(C)(C)C)c3)cc(=O)c2c(OC)c1OC` the growth was 28% (inactive). With `Cc1ccc(C(=O)CSc2nc3ccc(F)cc3c(=O)n2-c2ccc(Cl)cc2)cc1` the growth was -21.9% (active). In the case of `CC(C)Sc1nc(NCCc2c[nH]c3ccccc23)c(C#N)c(-c2ccc(F)cc2)n1`, the growth is reported as 54.5% (inactive). For `OCNc1ccc(-n2cnc3cc(-c4ccc(O)cc4)ccc32)cc1C(F)(F)F`, the growth was 51% (inactive). In the case of `Cc1cc2nc3c4ccccc4n(CCNCCN(C)C)c3nc2cc1C`, the growth is reported as 53.3% (inactive). For `COc1ccc2c(c1)C(=N/N=C(\C)c1ccc(OC)c(S(N)(=O)=O)c1)C(=O)N2`, the growth was 89.3% (inactive).
